The results in this text go back to PubChem BioAssay (NCI).

About 83,000 compounds went through this panel and 20% of them were active in at least one assay; those are over-represented in the sample as a whole.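 Negative percent growth values reflect cell death: -40 means 40% of the cells present at the start died, and -100 means all died.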 Unmarked numbers belong to inactive results. Active and inactive are the calls of the source.

This test relates to BT-549 breast. The test is described as follows: NCI-60 one-dose screen, 48 h (100 = growth as untreated, 0 = no growth, -100 = all killed). To be noted: 10 µM unless noted. As to the method:
Growth inhibition of the BT-549 human tumor cell line is measured as a screen for anti-cancer activity. Cells are grown in 96 well plates and exposed to the test compound for 48 hours. Compounds are tested at a single concentration, which is 10^-5 M for most compounds. The reported endpoint is percent growth (GI% or GIPRCNT), where numbers from 0 - 100% represent growth inhibition, and numbers from -100% - 0 represent cell death. For example, a value of 40 represents 60% growth inhibition. A value of 0 means no net growth occurred over the course of the experiment. A value of -40 indicates 40% of cells at the beginning of the experiment died by the end of the experiment. A value of -100 means all cells are dead at the end of the experiment.
NCI-60 Human Tumor Cell Lines Screen was performed using the standard one-dose NCI protocol, which is described in more detail at https://dtp.cancer.gov/discovery_development/nci-60/default.htm.
Compounds with GIPRCNT values below 10 were considered active. Activity score was based on GIPRCNT using the following formula: […]
Score is 0 for GIPRCNT values of 100 or above, 50 for GIPRCNT values of 0, and 100 for GIPRCNT values of -100.
With `O=C1c2ccccc2C(=O)c2cc(Cn3cc[n+](Cc4ccc5ccccc5c4)c3)ccc21`, the growth is 60.1%.

Turning to `C=C(C)[C@@H]1CC[C@]2(CNCCO)CC[C@]3(C)[C@H](CC[C@@H]4[C@@]5(C)CCC(N)[C@@](C)(CO)[C@@H]5CC[C@]43C)[C@@H]12` (stereo not given in full), the growth was 68.6%.

Turning to `C=CCN1C(=O)[C@]2(SC1=S)[C@H](c1cccc(Cl)c1)CN(C)[C@]21C(=O)NC2C=CC(Cl)=C[C@H]21` (stereo not given in full), the growth was 34.1%.

Turning to `O=C(Oc1ccc([N+](=O)[O-])cc1)c1ccc(CBr)cc1`, the growth is 105%.

Turning to `CCOc1ccc(-c2nc3ccc(-c4nc5ccc(N6CCN(C)CC6)cc5[nH]4)cc3[nH]2)cc1OCC`, the growth is -29.5% (active).

`COc1cc(NC(=O)c2cccc(-c3cc(=O)c4c(OC)c(OC)c(OC)cc4o3)c2)cc(OC)c1OC`: the growth was 27%.

As to `COc1cc2c(cc1OC)-c1ccc3cc4c(cc3c1N(CCCn1ccnc1)C2)OCO4`, the growth is 32.1%.

Take `O=C1CCC(N2C(=O)c3cccc(NCCCC4CCN(CCNC(=O)c5cc6c(o5)C(=O)c5ccccc5C6=O)CC4)c3C2=O)C(=O)N1` (stereo not given): the growth is -96.2% (active).

For `Cc1cccc(-c2cc(O)c(C(=O)N3CCOCC3)s2)c1`, the growth was 51.2%.

Take `CNC(=O)c1cc(Oc2ccc3nc(Nc4cc(Cl)cc(Cl)c4)ccc3c2)ccn1`: the growth is 58.9%.

Regarding `CCCCN(CCCC)CCCn1c(=O)c2sc3ncccc3c2n2nnc(-c3ccccc3)c12`, the growth was 124%.

Take `C=C(C)[C@@H]1CC[C@]2(CN)CC[C@]3(C)[C@H](CC[C@@H]4[C@@]5(C)CCC(N)[C@@](C)(CO)[C@@H]5CC[C@]43C)[C@@H]12` (stereo not given in full): the growth is 80.4%.

Consider `CC(=O)c1sc(-c2ccccc2)cc1N`, for which the growth is 101%.

On to `O=C1Nc2ccccc2/C1=N/N=C/c1ccsc1`, for which the growth was 112%.

For the compound `COc1cccc(/C=C2\COc3ccc(O)cc3C2=O)c1OC`, the growth is 57.8%.

Consider `CCO/C=N/C1=C(C#N)C(c2ccc(OC)cc2)c2c(c3ccccc3n(C)c2=O)O1` (stereo not given), for which the growth is 117%.

`COc1cccc(CCC2CCCN(c3cc(C)nc(N)n3)C2)c1` (stereo not given): the growth is 39.1%.

With `CCCc1nc2ccccn2c1Nc1ccc(C(=O)NO)cc1`, the growth was 98.1%.

As for `NS(=O)(=O)c1cn(-c2ncnc3nc[nH]c23)ccc1=O`, the growth is 109%.

Turning to `COC(=O)CNC(=O)C(=O)c1c(O)c(O)c(C(C)C)c2cc(C)c(-c3c(C)cc4c(C(C)C)c(O)c(O)c(C(=O)C(=O)NCC(=O)OC)c4c3O)c(O)c12`, the growth is 30.2%.

`OC(COc1cccc2ccccc12)CN1CCN(c2ccccc2)CC1` (stereo not given): the growth was 95.3%.

Turning to `CC[C@]1(O)C[C@H]2CN(CCc3c([nH]c4ccccc34)[C@@](C(=O)OC)(c3cc4c(cc3OC)N(C=O)[C@H]3[C@@](O)(C(=O)OC)[C@H](OC(C)=O)[C@]5(CC)C=CCN6CC[C@]43[C@@H]65)C2)C1`, the growth was -24.2% (active).

Take `O=C(CCl)N1c2cccc3cccc(c23)N(C(=O)CCl)C1c1cn(-c2ccccc2)nc1-c1cccc([N+](=O)[O-])c1`: the growth was 98.5%.

For `CN(C)c1ccc(/C=C/c2c(F)cccc2F)cc1`, the growth was 94.7%.

For the compound `Cc1cc(=O)c2cc3nc(-c4cccnc4)oc3c(Br)c2o1`, the growth was 103%.

For `CCNCCNc1cc(-c2ccc(Cl)cc2)c(C#N)c2nc3ccccc3n12`, the growth was -33.4% (active).

With `COc1cc2nc(Nc3ccc(F)cc3)nc(N)c2cc1OC`, the growth was 93.9%.

As to `CN(C)c1ccc(/C=N/NC(=O)COc2cc(=O)n(C)c3ccccc23)cc1`, the growth was 108%.

Consider `COc1cc(-c2ccc(N=Nc3c(O)c(C(=O)Nc4ccccc4OC)cc4ccccc34)c(OC)c2)ccc1N=Nc1c(O)c(C(=O)Nc2ccccc2OC)cc2ccccc12`, for which the growth is 90.2%.

As for `COc1cc(-c2ncn(/C=C\c3nnco3)n2)cc(C(F)(F)F)c1`, the growth is -13.8% (active).

Regarding `CCCCNCC(=O)Nc1ccc(C(=O)OCC)cc1`, the growth was 92.5%.

`O=C(CC1Sc2ccccc2NC1=O)NNc1ccc(F)cc1` (stereo not given): the growth was 88.6%.

For `Cc1ccc(S(=O)(=O)N(CC[C@@H]2C[C@H]2c2cc3ccccc3o2)C(=O)NC2CCCCC2)cc1`, the growth is 112%.

As for `CCCCN1CCN(c2ccc3nc(-c4ccc5nc(-c6cc(OC)c(OC)c(OC)c6)[nH]c5c4)[nH]c3c2)CC1`, the growth was 80.2%.

Consider `CN1C(=O)CCC(N2C(=O)c3cccc(NCCOCCOCCNC(=O)c4cc5c(o4)C(=O)c4ccccc4C5=O)c3C2=O)C1=O` (stereo not given), for which the growth is -95.4% (active).

For the compound `CS(=O)(=O)c1ccc(-c2[nH]c3ccc(F)cc3c2/C=N/O)cc1`, the growth is 91%.

For `CCN(CC)CC(O)CNc1c2ccc(Cl)cc2nc2ccc(OC)cc12` (stereo not given), the growth is 42.9%.

In the case of `CN(C)c1cnccn1`, the growth was 73%.

On to `CC(C)OC(=O)OCOP(=O)(OCOC(=O)OC(C)C)C1CCCN(O)C1=O` (stereo not given), for which the growth was 22.8%.

On to `O=c1[nH]c(=O)n(C2CC(O)C(CO)O2)cc1CO` (stereo not given), for which the growth is 82.1%.
